# Reference: paper PMC3315485, “Probing the Informational and Regulatory Plasticity of a Transcription Factor DNA–Binding Domain”
# Substitutions are numbered along the chain they refer to.
# How the values were obtained:
# Assay in all cases: MITOMI; MITOMI, 295 K (22 C); buffer, salt and pH not stated in the material; high values mean tight binding
# Conditions in all cases: protein: ivt; label: fluorescent; dsDNA, one strand shown
# [1] = target: T1, MarA RQR (Escherichia coli, UniProt P0ACH5 1-127, W40R)
# T1 sequence: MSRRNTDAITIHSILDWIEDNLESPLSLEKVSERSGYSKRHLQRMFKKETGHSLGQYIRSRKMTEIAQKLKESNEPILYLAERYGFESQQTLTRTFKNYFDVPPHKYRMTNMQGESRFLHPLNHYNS
# How it was run: (§1)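 Each fluorescently labelled MarA protein variant, made by in vitro transcription and translation with the RTS E. coli HY kit plus tRNA-lys-bodipy-fl, was tested by MITOMI against 64 synthesized mar binding site variants. Protein and DNA fluorescence were read on Genepix at 295K. Association constants, measured by MITOMI, are reported for each site relative to the highest-affinity site for the same protein variant.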
# [2] = target: T2, MarA RTR (Escherichia coli, UniProt P0ACH5 1-127, W40R;Q43T)
# T2 sequence: T1 sequence with Q43T
# How it was run: as §1
# [3] = target: T3, MarA SAR (Escherichia coli, UniProt P0ACH5 1-127, W40S;Q43A)
# T3 sequence: T1 sequence with R40S, Q43A
# How it was run: as §1
# [4] = target: T4, MarA TRR (Escherichia coli, UniProt P0ACH5 1-127, W40T;Q43R)
# T4 sequence: T1 sequence with R40T, Q43R
# How it was run: as §1
sequence,measurement,setting,value
ATGTTCCGTTTTGCTAAAT,binding signal,[1],0.16 Ka relative to the best site of the variant
same,binding signal,[2],0.207 Ka relative to the best site of the variant
same,binding signal,[3],0.254 Ka relative to the best site of the variant
same,binding signal,[4],0.449 Ka relative to the best site of the variant
